# Screens: PubChem BioAssay, several laboratories
# An excerpt weighted towards active compounds, which were near 1% of everything screened.
# BAP1 inh: human BAP1 deubiquitinase inhibition; calls only at 20 µM; recombinant BAP1, Ub-AMC hydrolysis fluorescence kinetic; active compounds read low; 0.48% of 72,000 active; Q92560;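 active = activity remaining at or below 50% of control, provided the compound also passes the data quality filters; inactive = the rest, including low values that fail the filters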;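 note: 100% = DMSO wells rate and 0% = substrate alone blank rate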
# Target sequence (Q92560 whole entry, looked up): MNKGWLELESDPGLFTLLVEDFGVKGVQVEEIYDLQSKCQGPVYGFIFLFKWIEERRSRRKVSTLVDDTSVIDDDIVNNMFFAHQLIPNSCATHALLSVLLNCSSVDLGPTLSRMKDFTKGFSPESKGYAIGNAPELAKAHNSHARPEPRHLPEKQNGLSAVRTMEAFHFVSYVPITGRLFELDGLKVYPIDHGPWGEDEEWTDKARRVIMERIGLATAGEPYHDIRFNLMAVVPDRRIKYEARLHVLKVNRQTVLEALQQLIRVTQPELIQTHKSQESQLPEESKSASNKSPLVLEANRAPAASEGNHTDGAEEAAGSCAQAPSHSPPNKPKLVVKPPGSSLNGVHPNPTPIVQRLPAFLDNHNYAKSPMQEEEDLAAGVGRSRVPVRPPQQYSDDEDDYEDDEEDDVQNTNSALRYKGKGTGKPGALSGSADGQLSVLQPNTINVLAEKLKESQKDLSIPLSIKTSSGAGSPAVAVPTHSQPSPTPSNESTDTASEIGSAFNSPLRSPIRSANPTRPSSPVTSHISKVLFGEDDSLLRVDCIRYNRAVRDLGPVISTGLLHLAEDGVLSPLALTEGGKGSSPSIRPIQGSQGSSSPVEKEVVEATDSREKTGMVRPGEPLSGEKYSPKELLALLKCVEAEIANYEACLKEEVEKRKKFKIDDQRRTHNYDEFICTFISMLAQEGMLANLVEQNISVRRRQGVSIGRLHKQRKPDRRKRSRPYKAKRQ
# Hsp90 inh: displaces geldanamycin probe from tumor Hsp90; P07900; NCI-N417 lysate Hsp90, Cy3B-geldanamycin FP displacement; inhibition, % at 30 µM; AID 429; 0.35% of 64,000 active;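 active = inhibition above 50%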;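 note: 0% = tracer plus lysate wells and 100% = tracer alone without lysate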
# Cdc25B inh: inhibitors of human Cdc25B phosphatase; 0.1% of 65,000 active; AID 368; recombinant Cdc25B, OMFP fluorescence Ex485/Em525; inhibition, %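 (compounds tested at 10 µM final in the well)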; in the data active = inhibition above about 50%
# MKP-1 inh: inhibitors of human MKP-1 phosphatase; 0.15% of 65,000 active; inhibition, %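 (compounds tested at a single concentration somewhere between 10 and 100 µM)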; recombinant MKP-1, OMFP hydrolysis fluorescence;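 active = inhibition above about 50%, limit read from the data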;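 note: 0% = DMSO max control wells and 100% = wells with enzyme stopped by NaOH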
# Active calls of the source: *; i = inactive; / = no result shown; + = active, no number.
SMILES,BAP1 inh,Hsp90 inh,Cdc25B inh,MKP-1 inh
CCc1c(C)[nH]c2ccccc2c1=O,i,0,11,-4
CC(C)OC(=O)CSc1nc2ccccc2s1,i,93*,-2,-14
O=C(NCc1cccnc1)C1c2ccccc2C(=O)N1Cc1ccco1 (centres undefined),i,57*,-3,5
N#C/C(C(=O)NCc1ccccc1)=C1\SC(CCO)C(=O)N1c1ccccc1 (centres undefined),i,-3,84*,-13
CC(=O)CCc1c(C)[nH]c2ccccc2c1=O,i,82*,-5,7
CCOC(=O)c1c(NC(=O)c2ccc([N+](=O)[O-])cc2Cl)sc2c1CCC(CC)C2 (centres undefined),i,/,/,/
O=C1NCCCC2c3c(cc(Br)c(O)c3Br)OC12N1CCOCC1 (centres undefined),i,4,0,-16
Cc1ccc(S(=O)(=O)NCc2ccncc2)cc1,i,0,-6,-5
Oc1cc(O)cc(/C=C/c2ccc(O)c(O)c2)c1,+,108*,/,/
O=c1c2cc(N3CCOCC3)ccc2[nH]c(=S)n1Cc1ccco1,i,-3,-1,81*
CC(C)=CCC/C(C)=C/CC/C(C)=C/CSc1ccccc1C(=O)O,+,3,/,/
O=C1NCCCC2c3cc(O)c4ccccc4c3OC12N1CCCCC1 (centres undefined),i,95*,46,40
CCN(CC)CCCNc1cc(OC)cc2ccc(OC)nc12,/,67*,/,/
O=C(NC1CC1)c1c[nH]c2ccc(S(=O)(=O)Nc3cccc(C(F)(F)F)c3)cc2c1=O,/,-2,0,52*
O=C(NC1CCCCC1)c1cc2nc(-c3ccco3)cc(C(F)(F)F)n2n1,/,0,0,5
C[C@@](Cc1ccc(O)c(O)c1)(NN)C(=O)O,i,31,8,6
CC(CCc1ccc(O)cc1)NCCc1ccc(O)c(O)c1 (centres undefined),i,61*,/,/
CC(C)c1nnc(NC(=O)CSc2nc3ccccc3s2)s1,i,-3,1,39
O=C1c2ccccc2C(Nc2ccc3nc(-c4cccnc4)[nH]c3c2)N1Cc1ccco1 (centres undefined),i,7,4,7
O=[N+]([O-])c1cc(S(=O)(=O)Nc2cc3c4c(oc3c3ccccc23)CCCC4)ccc1Cl,i,/,/,/
CC12CC(NC(=O)N1c1ccc(C(=O)N3CCN(c4ccc(F)cc4)CC3)cc1)c1ccccc1O2 (centres undefined),i,0,8,53*
CCCn1c(SCC(=O)Nc2ccccc2C(=O)OC)nc2c1c(=O)n(C)c(=O)n2C,i,-4,-13,9
CCS(=O)(=O)NCc1ccc2[nH]c3c(c2c1)CCCC3,i,71*,11,10
Sc1oc(-c2ccccc2)cc1C=Nc1ccc(Cl)cc1,i,/,/,/
Cc1nn2c(-c3cccc(NC(=O)c4ccco4)c3)nnc2c2ccccc12,i,-9,-11,51*
SMILES,BAP1 inh,Hsp90 inh,Cdc25B inh,MKP-1 inh
CC(C)(C)NCC(O)COc1cccc2c1C[C@H](O)[C@H](O)C2 (some centres undefined),i,0,100*,-16
Cc1nccn1CCC(N)=O,i,/,/,/
COc1ccc(-n2nc3c(c2NC(=O)c2ccc(Br)cc2)CS(=O)C3)cc1 (centres undefined),i,55*,-3,3
NCCCc1nc2c(ccc3ccccc32)[nH]1,i,/,/,/
CC1=C(C(=O)OCCc2ccccc2)C(c2cccc([N+](=O)[O-])c2)C2=C(CC(c3ccccc3)CC2=O)N1 (centres undefined),i,/,/,/
CCCOc1ccc(C(=O)CCN2CCOCC2)cc1,i,/,/,/
CC1=C(/C=C/C(C)=C/C=C/C(C)=C/C(=O)Nc2ccc(O)cc2)C(C)(C)CCC1,+,8,/,/
Cc1ccc(NC(=O)CC2SCCNC2=O)cc1Cl (centres undefined),i,54*,-1,-20
CCCCCCCCCCCCC/C=C/C(O)C(N)CO (centres undefined),+,3,/,/
CC1=C(C(=O)Nc2cccc(C)c2C)C(c2ccc(C)cc2)NC(=S)N1 (centres undefined),i,/,/,/
CCCCOc1ccc(C(=O)NCC(=O)NCC(=O)OCC)cc1,i,0,91*,-25
CC(Cc1ccc(O)c(O)c1)C(C)Cc1ccc(O)c(O)c1 (centres undefined),/,103*,3,22
COc1ccc(NS(=O)(=O)c2cccc3c2C(=O)c2ccccc2C3=O)cc1,i,/,/,/
CC(N)(Cc1ccc(O)c(O)c1)C(=O)O (centres undefined),i,54*,/,/
Cc1nn(-c2ccccc2)c2sc(C(=O)OCn3nnc4ccccc4c3=O)cc12,+,-8,-3,9
COC(=O)c1cc2nc(-c3ccc(OC)cc3)cc(C(F)(F)F)n2n1,i,-3,-3,9
CCSC1=C(C#N)C2(CCCC2)C(C#N)=C(N)N1,i,-6,-5,16
COc1ccc2c(c1)CCCN2C(N)=O,/,-5,-3,0
CCSC1(SCC)N=C(N)C2(C#N)C(c3ccccc3)NC(C)=C(C)C12C#N (centres undefined),i,-2,2,2
O=C(NCCCN1CCOCC1)c1ccccc1I,i,/,/,/
CC1=CC(C#N)(C#N)C(C#N)(C#N)C(c2ccccc2)N1 (centres undefined),/,51*,-4,-7
CCc1ccc(-c2nnn(CCC(=O)OC)n2)cc1,i,103*,-7,-10
Cc1ccc(NC(=O)CSc2nnc(-c3ccc(S(=O)(=O)N4CCCC4)cc3)o2)cc1C,/,2,-6,53*
COC1=C(OC)C(=O)c2ccccc2C1=O,i,93*,/,/
Cc1ccc(S(=O)(=O)C(CCC(=O)N2CCOCC2)S(=O)(=O)c2ccc(C)cc2)cc1,i,88*,-1,-8
SMILES,BAP1 inh,Hsp90 inh,Cdc25B inh,MKP-1 inh
O=c1c(O)c(-c2cc(O)c(O)c(O)c2)oc2cc(O)cc(O)c12,i,100*,/,/
CC1CCCCC1NS(=O)(=O)c1ccc(S(=O)(=O)NCc2ccncc2)cc1 (centres undefined),i,-1,-16,81*
COc1ccc(-c2c(C)oc3cc(O)cc(O)c3c2=O)cc1OC,i,-4,-16,13
CCC(=O)NC1(C(F)(F)F)C(=O)Nc2c1c(=O)n(C)c(=O)n2C (centres undefined),i,-2,60*,4
C[C@H](Cc1ccc(O)c(O)c1)[C@@H](C)Cc1ccc(O)c(O)c1,i,98*,/,/
NC(=O)c1cc2cc([N+](=O)[O-])ccc2oc1=Nc1cccc(F)c1,i,/,/,/
CC1=C(/C=C/C(C)=C/C=C/C(C)=C\C(=O)O)C(C)(C)CCC1,i,-2,/,/
CCOC(=O)CNC(=O)c1ccc2[nH]c3c(c2c1)CCCC3,i,-3,-10,-1
CN(C)c1ccc(N=Cc2nc(-c3ccccc3)oc2O)cc1,i,54*,11,8
O=C(CCn1c(=O)[nH]c2ccccc2c1=O)Nc1ccccc1,i,0,102*,11
